# Sampled rows, rich in hits. Any-hit rate of the full collection: about 2.6%.
# S16 viability = toxic to S16 Pmp22-F2sN Schwann cells; S16 Pmp22-F2sN Schwann cells viability, CellTiter-Glo, 24 h; Potency, µM (titrated, usually from 57.5 µM), inactives show at the top dose activity change, negative = cytotoxicity, most hits filed as cytotoxic; actives 0.48% (n = 43,000); note: potency is the fitted concentration of half-maximal effect; % is set by controls: 0 for no effect and ±100 for the full control effect; nearly all actives have a fitted effect of over 65% in size
#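 S16 Schwann cells carrying the Pmp22-F2sN reporter, seeded in 1536-well format, were exposed to library compounds for 24 h at 37C. Viability was read as CellTiter-Glo luminescence after 15 min at room temperature.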
# GALC G270D up = galactocerebrosidase G270D activity enhancement, cell-based; P54803; 145M-Twi-hGALC-G270D cells (Twitcher mouse brain line with human GALC G270D), HMU-beta-Gal fluorescence, 48 h; Potency, µM (highest dose often 57.5 µM), most hits filed as activators; actives 0.1% (n = 45,000); AID 1159614; note: potency is the fitted concentration of half-maximal effect; 0% is about no effect; nearly all actives have a fitted effect of over 65% in size
#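 Live 145M-Twi cells (Twitcher mouse brain-derived, GALC-null) stably expressing human GALC-G270D, with a wild-type GALC line, were compound-treated. Residual GALC activity was then read as fluorescence from 0.1 mM final HMU-β-gal at pH 5.2; higher signal means activation.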
# mTORC1 inh = inhibitors of mTORC1 signaling in Tsc2-/- p53-/- MEF cells | Tsc2-/- p53-/- MEF, phospho-rpS6 immunofluorescence/PI, 24 h | Potency, µM (doses to about 38.3 µM), without a hit: at the top dose activity change, negative = inhibition, actives largely listed as inhibitors | actives 0.78% (n = 44,000);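 note: potency is the fitted concentration of half-maximal effect; plate controls were DMSO for no effect and rapamycin for full effect; nearly all actives have a fitted effect of over 50% in size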
#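 Cell-based qHTS: Tsc2-/- p53-/- MEF, 24 h cpd, 37 °C; fix/perm, anti-phospho-S6 Alexa-488 + PI; Acumen 488 nm scan; pS6/PI ratio, % positive cells; rapamycin 7.5 nM = inhibition ref; PI count = viability.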
# PMP22 txn = PMP22 gene transcription modulation. AID 1508649. S16 Pmp22-F2sN Schwann cells, FLuc/NLuc coincidence luminescence, 24 h. Potency, µM (doses to about 57.5 µM), for the others: at the top dose activity change, negative = inhibition, usual class: inhibitors. actives 2% (n = 43,000); active = clear falling dose curves in both reporters; inconclusive = both reporters move, but less clearly or upward; inactive = either reporter flat; the % is the NLuc reporter signal; note: potency is the fitted concentration of half-maximal effect; % is set by controls: 0 for no effect and ±100 for the full control effect
#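 Schwann cells carrying the coincidence reporter were exposed to library compounds for 24 h at 37C, then lysed and read for FLuc and, after quenching, NLuc luminescence on a CCD imager.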
# SKOV3 invasion = blocks SKOV3ip1 adhesion and invasion in omental model; SKOV3ip1-GFP adhesion/invasion on 3D omental model, fluorescence; Potency, µM (top dose mostly 45.8 µM), without a hit: at the highest dose activity change, negative = inhibition, hits mostly inhibitors; actives 0.1% (n = 46,000); AID 1963576;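 note: potency is the fitted concentration of half-maximal effect; plate controls were DMSO wells for no effect and tomatine positive control wells for full effect; nearly all actives have a fitted effect of over 65% in size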
#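 Primary human omental fibroblast/mesothelial 3D culture pre-formed 48 h. SKOV3ip1-GFP cells added with compounds (0.36-46 umol/L), incubated 2 h RT/16 h 37 C, fixed; GFP cells quantified at 488/509 nm.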
# NLuc saturating = inhibits NanoLuc at saturating substrate, PMP22 counter-screen. shares compounds with PMP22 txn. Secreted NLuc enzyme (filtered S16 cell medium), Nano-Glo luminescence. Potency, µM (titrated, usually from 57.5 µM), for the others: at the top dose activity change, negative = inhibition, hits mostly inhibitors. actives 4% (n = 690). AID 1508638; note: potency is the fitted concentration of half-maximal effect; % is set by controls: 0 for no effect and ±100 for the full control effect
# NLuc Km counter = NanoLuc inhibition at Km substrate, PMP22 artifact check | shares compounds with PMP22 txn | secreted NLuc enzyme, coelenterazine luminescence, Km conditions | Potency, µM (top dose mostly 57.5 µM), for the others: at the highest dose activity change, negative = inhibition, most hits filed as inhibitors | actives 5% (n = 690); note: potency is the fitted concentration of half-maximal effect; % is set by controls: 0 for no effect and ±100 for the full control effect
# FLuc counter = counter-screen for PMP22 expression modulators: firefly luciferase inhibition. AID 1508640. Potency, µM (doses to about 57.5 µM), for inactives: at the top dose activity, negative = inhibition, actives largely listed as inhibitors. purified P. pyralis FLuc, luminescence, 10 min. 690 tested, under 10 active. shares compounds with PMP22 txn; note: % of control where 0% means no effect
# Target sequence (P08659 whole entry, looked up): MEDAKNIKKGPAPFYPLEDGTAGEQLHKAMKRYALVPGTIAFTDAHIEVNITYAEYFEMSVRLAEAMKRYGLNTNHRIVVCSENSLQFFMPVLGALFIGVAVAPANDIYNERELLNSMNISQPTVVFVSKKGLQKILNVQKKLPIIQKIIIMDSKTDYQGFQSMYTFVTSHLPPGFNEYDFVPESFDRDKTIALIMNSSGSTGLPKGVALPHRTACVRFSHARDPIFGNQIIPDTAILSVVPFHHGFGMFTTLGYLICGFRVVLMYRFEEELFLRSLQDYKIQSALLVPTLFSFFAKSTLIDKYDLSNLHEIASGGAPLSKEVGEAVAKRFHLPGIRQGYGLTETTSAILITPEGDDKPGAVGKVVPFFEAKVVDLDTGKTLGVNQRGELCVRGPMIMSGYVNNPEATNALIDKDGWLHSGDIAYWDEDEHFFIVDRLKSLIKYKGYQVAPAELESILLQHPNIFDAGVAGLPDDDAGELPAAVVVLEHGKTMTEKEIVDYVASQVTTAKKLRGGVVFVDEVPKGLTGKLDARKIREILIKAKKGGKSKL
# S16 viab conf = confirmation of cytotoxicity in S16 Pmp22-F2sN Schwann cells (luciferase reporters placed in the Pmp22 gene) | shares compounds with PMP22 txn | S16 Schwann cells viability, CellTiter-Glo ATP luminescence, 24 h | Potency, µM (top dose mostly 57.5 µM), for inactives: at the top dose activity change, negative = viability loss, usual class: cytotoxic | actives 7% (n = 690); note: potency is the fitted concentration of half-maximal effect; % is set by controls: 0 for no effect and ±100 for the full control effect
# PMP22 txn cnf = PMP22 transcription modulation, confirmatory. shares compounds with PMP22 txn. S16 Schwann cells Pmp22-F2sN, dual luciferase, 24 h. Potency, µM (highest dose often 57.5 µM), for the others: top-dose activity change, negative = inhibition, usual class: inhibitors. actives 22% (n = 690). AID 1508646; active = clear falling dose curves in both reporters; inconclusive = both reporters move, but less clearly or upward; inactive = either reporter flat; the % is the FLuc reporter signal; note: potency is the fitted concentration of half-maximal effect
# PMP22 prot conf = rat PMP22 protein level modulation, confirmatory | 95 tested, under 10 active | Potency, µM (top dose mostly 27.9 µM), for inactives: top-dose activity change, negative = inhibition, usual class: inhibitors | shares compounds with PMP22 txn | S16 Schwann cells Pmp22-HiBiT, luminescence, 48 h
# Target sequence (P25094 whole entry, looked up): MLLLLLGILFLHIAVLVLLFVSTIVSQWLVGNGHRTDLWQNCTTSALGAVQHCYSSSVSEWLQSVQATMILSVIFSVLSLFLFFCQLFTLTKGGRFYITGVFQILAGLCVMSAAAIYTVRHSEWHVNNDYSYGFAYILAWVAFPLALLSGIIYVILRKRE
# Numbers without * were called inactive; i = inactive; ? = inconclusive; . = no result given. Unless noted, calls come from the whole dose curve; as a rule, active = well fitted curve in the direction sought with a large enough effect; inconclusive = small, poorly fitted or top-dose-only effect, or another doubt; inactive = no such curve, though single readings can be large; an effect the other way counts as inactive or inconclusive.
SMILES,S16 viability,GALC G270D up,mTORC1 inh,PMP22 txn,SKOV3 invasion,NLuc saturating,NLuc Km counter,FLuc counter,S16 viab conf,PMP22 txn cnf,others
O=C(CCS(=O)(=O)c1nc(-c2cccs2)cc(C(F)(F)F)n1)Nc1ccc(OC(F)(F)F)cc1,?,i,-17.1%,?,0.4%,-3.2%,?,1.9%,?,9.14µM*,PMP22 prot conf=?
O=C(Nc1ccccc1C(F)(F)F)N1CCN(c2ccc3nnc(-c4ccc(F)cc4)n3n2)CC1,-6.8%,i,-2.0%,16µM*,-18.8%,-18.0%,-3.7%,-8.7%,-9.8%,?,
Cc1c2cnn(CC(=O)NCc3ccccc3)c(=O)c2c(C)n1Cc1cccc(Cl)c1,-12.6%,i,?,12.9µM*,0.3%,-12.1%,-1.0%,-4.5%,-10.2%,?,
COc1ccc(NC(=O)CCS(=O)(=O)c2nc(-c3cccs3)cc(C(F)(F)F)n2)cc1,?,i,?,7.61µM*,?,-17.2%,?,-7.4%,?,11.5µM*,PMP22 prot conf=22.6%
COc1ccc(-n2c(C)nnc2SCc2nc(-c3ccc(OC)c(OC)c3)no2)cc1,-21.9%,i,0.1%,?,i,?,?,-4.6%,-20.4%,-40.6%,
COc1ccccc1-c1cc(C(F)(F)F)nc(S(=O)(=O)CCCC(=O)Nc2ccccc2F)n1,?,i,16.5µM*,8.91µM*,?,?,?,-1.3%,?,6.9µM*,PMP22 prot conf=36.0%
COc1ccc(-c2noc(CSc3nnc(-c4ccncc4)n3-c3ccccc3)n2)cc1,?,i,-6.8%,13.5µM*,i,?,?,-22.3%,-13.5%,6.15µM*,
CC(=O)c1c(C)oc2ccc(N(C(=O)Oc3ccccc3)S(=O)(=O)c3ccc(C(C)(C)C)cc3)cc12,2.4%,i,-15.3%,12.7µM*,15.4%,-14.0%,-5.6%,-1.7%,-5.4%,?,
CN(C)CCN1C(=O)c2cccc3cc(N)cc(c23)C1=O,.,.,.,.,11.0%,.,.,.,.,.,
CCOC(=O)c1cc2c(=O)n3ccccc3nc2n(Cc2ccco2)c1=NC(=O)c1cccc(C)c1,?,i,-1.1%,?,29.8%,.,.,.,.,.,
C#Cc1cccc(Nc2ncnc3cc(OC)c(OCCCCCCC(=O)NO)cc23)c1,.,.,.,.,6.3%,.,.,.,.,.,
CC(C=CC(=O)NO)=C[C@@H](C)C(=O)c1ccc(N(C)C)cc1,.,.,.,.,-0.2%,.,.,.,.,.,
COCCCNC(=O)c1ccc(-n2c(-c3ccccc3)cc3c2CCCC3)cc1,2.1%,i,-19.8%,?,i,.,.,.,.,.,
C#CCn1c(=NC(=O)c2ccc3c(c2)OCCO3)sc2cc(OC)c(OC)cc21,2.9%,i,14.2%,?,-3.3%,.,.,.,.,.,
COc1ccc(-n2c(SCc3nc(-c4ccc(C)cc4)no3)nnc2-c2ccncc2)cc1,-9.6%,i,-2.0%,?,i,.,.,.,.,.,
COc1ccc(-c2nc3c(C#N)c[nH]n3c2NC2CCCC2)cc1,22.4µM*,i,0.2%,15µM*,1.2%,?,?,-16.2%,12.2%,?,
O=S(=O)(NCCc1csc2nc(-c3ccc(Cl)cc3)nn12)c1ccc(Oc2ccccc2)cc1,-5.1%,i,0.8%,12.6µM*,i,1.1%,4.6%,-0.6%,-3.3%,?,
CCCN(C(=O)Cn1nc(Cc2ccncc2)c2ccccc2c1=O)c1ccccc1C,21.8%,i,-9.8%,13.4µM*,i,?,?,-3.0%,8.4%,?,
CCOc1ccccc1NC(=O)c1c(NCc2ccc(C)o2)sc2c1CCCCC2,-19.7%,i,-10.1%,13.4µM*,0.7%,?,?,-26.0%,1.0%,?,
COCCCn1c(=N)c(C(=O)NCc2ccco2)cc2c(=O)n3cccc(C)c3nc21,5.7%,i,2.4%,14.1µM*,i,-7.5%,0.9%,1.5%,?,?,
Cc1cccc(NC(=O)c2cc3c(=O)n4cccc(C)c4nc3s2)c1C,-6.5%,i,?,?,-14.6%,.,.,.,.,.,
Cc1ccc(Cl)cc1N1CCN(CCCNc2ncnc3onc(-c4ccc(F)cc4)c23)CC1,?,i,-1.2%,17.9µM*,-4.2%,.,.,.,.,.,
COC(=O)c1ccccc1NC(=O)CCS(=O)(=O)c1nc(-c2ccc3c(c2)OCO3)cc(C(F)(F)F)n1,-6.2%,i,-14.6%,14.1µM*,-11.6%,-19.0%,-2.1%,5.8%,-24.3%,19.3µM*,
Cn1c(=O)c(Oc2ccc(F)cc2F)cc2cnc(NC3CCOCC3)nc21,.,.,.,.,-20.3%,.,.,.,.,.,
CCOC(=O)c1c(C)c(-c2ccccc2)n(CC(=O)Nc2cc(C)ccc2OC)c1C,-2.5%,i,-0.1%,9.46µM*,-6.5%,-4.3%,3.6%,-3.7%,-8.7%,?,
O=C(CCS(=O)(=O)c1nc(-c2cccs2)cc(C(F)(F)F)n1)Nc1ccc(F)c(Cl)c1,?,i,-13.2%,15µM*,?,-6.3%,?,4.1%,?,12.9µM*,PMP22 prot conf=?
Cc1cccc2c1-c1sc(C(=O)NCCCN3CCN(c4ccccc4F)CC3)cc1CO2,?,i,-24.6%,?,?,.,.,.,.,.,
COc1ccc(Cn2c(SCC(=O)N(C)Cc3ccccc3)nc3ccccc32)cc1,-26.2%,i,0.0%,20µM*,-3.3%,?,?,?,-10.6%,-9.4%,

# Source: PubChem (National Center for Advancing Translational Sciences (NCATS))
